3T3 cytotox – NIH 3T3 cell cytotoxicity; AID 1345082; Potency, µM (titrated, usually from 96.7 µM), for inactives: at the highest dose activity change, negative = cytotoxicity, actives largely listed as inhibitors; NIH 3T3 viability, CellTiter-Glo ATP luminescence, 48-72 h; 94,000 tested, 4.3% active; further: nearly all actives have a fitted effect of over 55% in size
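Cytotoxicity was measured by CellTiter-Glo ATP luminescence after 48 or 72 h compound exposure at 37 °C. Mouse NIH 3T3 fibroblasts were seeded at 400 cells/well and dosed by 23 nL pin transfer.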
HEK293 viab – reduces viability of HEK-293 SNCA reporter cells | HEK-293-SNCA-luc viability, GF-AFC fluorescence, 24 h | 150,000 tested, 0.12% active | Potency, µM (top dose mostly 57.1 µM), without a hit: at the top dose activity change, negative = cytotoxicity, actives largely listed as cytotoxic;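 further: 0% = DMSO-treated cells and -100% = medium-only wells without cells; nearly all actives have a fitted effect of over 30% in size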
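HEK-293-SNCA-luc cells (1500/well) plated 24 h, then exposed 24 h to a dilution series; GF-AFC added 30 min at 37C, fluorescence 405/540 nm; normalised to medium-only and DMSO wells, Hill fit.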
HEK cytotox – kills HEK 293 cells. HEK 293 viability, ATP luminescence (CellTiter-Glo), 48-72 h. Potency, µM (highest dose often 115 µM), without a hit: at the highest dose activity change, negative = cytotoxicity, actives largely listed as inhibitors. 94,000 tested, 6.6% active. AID 1345083; further: nearly all actives have a fitted effect of over 60% in size
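Cytotoxicity was scored by loss of ATP-coupled luminescence (CellTiter-Glo) in HEK 293 cells. Compound treatment ran 48 or 72 hr at 37 degree Celsius, 5% CO2, 95% humidity.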
SNCA expr inhib – SNCA gene expression inhibition | AID 1671194 | HEK-293 SNCA-luciferase knock-in, luminescence, 24 h | Potency, µM (highest dose often 57.2 µM), inactives show at the highest dose activity change, negative = inhibition, usual class: inhibitors | 140,000 tested, 0.17% active;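 further: plate controls were DMSO cells for no effect and cell-free wells for full effect; nearly all actives have a fitted effect of over 45% in size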
FLuc inh – Photinus pyralis luciferase inhibition | P08659 | purified P. pyralis luciferase, luminescence, biochemical | Potency, µM (highest dose often 115 µM), most hits filed as inhibitors | 76,000 tested, 2.5% active; further: nearly all actives have a fitted effect of over 65% in size
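Cell-free enzyme assay, 10nM P. pyralis luciferase, luciferin and ATP each at 10uM. Inhibition profiled over a 6-point titration, read as luminescence.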
NPR1 antag – blocks ANP-stimulated signaling of human Npr1 receptor; AID 1347048; 76,000 tested, 1.6% active; Potency, µM (highest dose often 46.3 µM), without a hit: at the top dose activity change, negative = inhibition, usual class: inhibitors; HEK293 hNpr1 GloSensor cGMP, ANP-stimulated luminescence; calls by dose curve; further: nearly all actives have a fitted effect of over 60% in size
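Compound pre-incubated 30 min at room temperature on GloSensor-loaded HEK293 cells stably carrying hNpr1 and the pGS-40F cGMP biosensor. Stimulation uses hNppA at 0.1 nM final; luminescence is taken at baseline and 20 min post-agonist.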
* marks the source's active call; other numbers are inactive results; i = inactive; ? = inconclusive; . = no result shown; [ ] = another dose, or the depositor's remark. Rows were chosen to be rich in hits. Some 7.4% of all compounds tested hit in one or more screens of this group. Unless noted, the call rests on the fitted dose curve; in most records, active means well fitted curve in the direction sought with a large enough effect; inconclusive means small, poorly fitted or top-dose-only effect, or another doubt; inactive means no such curve, though single readings can be large; an effect the other way counts as inactive or inconclusive. Unless noted, on the % scale 0 is the no-effect control and ±100 the full control effect; potency means the concentration at half of the fitted maximal effect.

SMILES | 3T3 cytotox | HEK293 viab | HEK cytotox | SNCA expr inhib | FLuc inh | NPR1 antag
Cc1nc(-c2ccc(C(F)(F)F)cc2)cc([C@H]2CN3CC[C@H]2C[C@@H]3CNC(=O)C2CC2)n1 | ? | -11.3% | ? | ? | i | 3.4%
O=C(Cc1ccccn1)N1CCN(Cc2ccccc2-c2ccccc2F)CC1 | ? | 3.9%[12.5 µM] | ? | -15.8% | . | .
CN1CCN(C(=O)Cc2c[nH]c3ncc(-c4ccnn4C)cc23)CC1 | 100µM* | 3.0%[87.6 µM] | -11.4%[172 µM] | 14.1%[87.6 µM] | i | 2.6%[70.6 µM]
CCOC(=O)[C@H]1CN(C(=O)c2ccc(OC)cc2)[C@]2(C)C(=O)N(CC3CC3)c3ccccc3[C@H]12 | ? | -2.3%[23.9 µM] | ? | 9.7%[25.6 µM] | . | .
COc1ccc2c(c1)C1(CCN(S(=O)(=O)c3cccc(F)c3)C1)C(=O)N2C (stereo unspecified) | -19.4% | 1.7% | 44.7µM* | -24.2% | i | -8.8%
OCC1CN(c2ccncn2)CC12CCNCC2 (stereo unspecified) | -21.5% | 4.3%[12.5 µM] | -0.3% | -9.0% | i | 7.5%
C=C(C)C(=O)O[C@H]1[C@@H]2[C@H](C)C(=O)O[C@@H]2C[C@@H](C)[C@@H]2C=CC(=O)[C@]21C | . | 4.65µM* | . | . | . | .
Cc1nc(-c2ccc(N(C)C)cc2)cc([C@H]2CN3CC[C@H]2C[C@@H]3CNC(=O)C2CC2)n1 | 100µM* | -21.1%[87.6 µM] | 70.8µM* | -40.0%[87.6 µM] | i | -2.3%[70.6 µM]
COc1ccc(CN2CCC3(CC2)C(=O)Nc2ccccc23)cc1 | -3.8% | -9.9% | -26.5% | 19.0% | . | .
Cc1nc(-c2ccccc2)cc([C@H]2CN3CC[C@H]2C[C@@H]3CNS(=O)(=O)Cc2ccccc2)n1 | 79.4µM* | -4.2% | 79.4µM* | 2.2% | i | -0.9%
O=C1NC2(CCN(Cc3cccnc3)C2)COc2ccccc21 (stereo unspecified) | 35.5µM* | 4.3%[87.6 µM] | 79.4µM* | 2.1%[87.6 µM] | i | 5.6%[70.6 µM]
CNC(=O)c1ccc(N2C(=S)N(c3ccc(C#N)c(C(F)(F)F)c3)C(=O)C23CCC3)cc1F | . | ? | . | -1.6% | . | .
O=C(NCc1ccco1)[C@H]1CN2CC[C@H]1C[C@@H]2Cn1cc(CCO)nn1 | -2.2%[174 µM] | -0.5%[87.6 µM] | ? | -1.4%[87.6 µM] | i | 0.5%[70.6 µM]
CN1CCN(C(=O)Cc2c[nH]c3ncc(-c4ccc(CO)cc4)cc23)CC1 | 25.1µM* | -7.3%[87.6 µM] | ? | 19.4%[87.6 µM] | i | -0.1%[70.6 µM]
CCC(CC)c1cc([C@H]2CN3CC[C@H]2C[C@@H]3CNC(=O)Cc2cccs2)nc(-c2ccncc2)n1 | 28.2µM* | -18.8% | 39.8µM* | -17.8% | i | ?
Cc1nc(-c2ccc(N(C)C)cc2)cc([C@H]2CN3CC[C@H]2C[C@@H]3CNC(=O)C(C)(C)C)n1 | 89.1µM* | ? | 56.2µM* | ? | i | 1.3%[70.6 µM]
CCCN1CC2(CCN(C)CC2)CC1C(=O)N(C)Cc1ccon1 (stereo unspecified) | 1.3% | 2.0% | ? | -26.8% | i | 0.8%
O=C(NCc1ccc(F)cc1)[C@H]1CN2CCC1C[C@@H]2Cn1cc(C2(O)CCCCC2)nn1 (stereo partly specified) | -21.2% | 2.9% | -0.6% | -22.9% | i | 1.9%
Cc1nc(-c2ccc(N(C)C)cc2)cc([C@H]2CN3CC[C@H]2C[C@@H]3CNC(=O)N2CCOCC2)n1 | ? | -9.3% | ? | -2.3% | i | -0.2%
Cn1nc(-c2ccccc2)cc1[C@H]1CN2CC[C@H]1C[C@@H]2CNC(=O)c1cccs1 | ? | -1.3%[87.6 µM] | ? | -17.6%[87.6 µM] | i | 3.5%[70.6 µM]
Cc1nc(-c2ccc(N(C)C)cc2)cc([C@H]2CN3CC[C@H]2C[C@@H]3CNCc2cccc(C#N)c2)n1 | 28.2µM* | ? | 25.1µM* | -24.8% | ? | -20.8%
CSc1ccc(-c2ccc(=O)n3c2[C@@H]2C[C@@H](CN(S(C)(=O)=O)C2)C3)cc1 | -1.3%[174 µM] | 1.7%[87.6 µM] | 0.9%[172 µM] | 19.3%[87.6 µM] | i | 4.5%[70.6 µM]
